Where “and” joins values, the source holds several entries; their conditions need not be identical. Equal values may be shown once. A number with no mark means an inactive call.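 How the source made its calls: active means superoxide response below 65% of plate, a cut near 3 SD across the whole screen; inactive means the rest.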

The nature of this assay: calorie-restriction mimetic ROS inhibitors, yeast – validation compound set, pilot screen (AID 2706).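 Further: yeast exposed to compound for one week at 30 degrees C before staining; 100% = mean of all compound wells on the same plate.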 The following applies: S. cerevisiae aging, superoxide DHE fluorescence; at 10 µM; active compounds read low.
Consider `CN1C[C@H](CNC(=O)OCc2ccccc2)C[C@@H]2c3cccc4c3c(cn4C)C[C@H]21`, for which the superoxide response (% of plate) was 125%.
In the case of `C[N+]1(C)C2CCC1CC(OC(=O)C(CO)c1ccccc1)C2` (stereo not given), the superoxide response (% of plate) is 105%.
The figure for `CCC1(c2ccccc2)C(=O)N(COC)C(=O)N(COC)C1=O` is 109%; for `CCn1c(O)c(C(=O)CC2NCCc3ccccc32)c(=O)n(CC)c1=S` (stereo not given) it is 113%.
As to `NC(=O)CN1CCCC1=O`, the superoxide response (% of plate) is 95.8%.
The figure for `Cc1ccsc1C(=O)C1CCCN(Cc2cc3ccccc3o2)C1` (stereo not given) is 97.5%; for `CN1C2CCC1CC(OC(=O)c1ccc(Cl)cc1)C2` (stereo not given) it is 99.6%; for `Cn1c(O)c(C=NCCc2c[nH]c3ccccc23)c(=O)n(C)c1=O` it is 106%.
As for `CC12CN3CC(C)(CN(C1)C3c1cccs1)C2=O` (stereo not given), the superoxide response (% of plate) is 102%.
With `[N-]=[N+]=CC(=O)OC[C@H](N)C(=O)O`, the superoxide response (% of plate) is 97.4%.
Consider `COP(=O)(OC)C(O)C(Cl)(Cl)Cl` (stereo not given), for which the superoxide response (% of plate) is 94.8%.
`CC(C)[N+](C)(CCC(C(N)=O)(c1ccccc1)c1ccccc1)C(C)C`: the superoxide response (% of plate) is 110%.
The result for `C[C@@]1(CO)[C@H](O)CC[C@@]2(C)[C@H]1CC[C@H]1C[C@@H]3C[C@@]12CC[C@]3(O)CO` reads 102%; that for `O=C1CCCC2=C1C(c1cccnc1)Nc1ccccc1N2` (stereo not given), 98%.
In the case of `O=c1[nH]c(=S)n(-c2ccccc2)c(O)c1/C=N/N1CCCCC1c1cccnc1` (stereo not given), the superoxide response (% of plate) is 100%.
The result for `Clc1ccc(C2NCCc3[nH]cnc32)cc1` (stereo not given) reads 94.4%; that for `Cc1ccc(-n2c(C)cc(/C=C3/C(=O)NC(=O)N(C)C3=O)c2C)cc1`, 94.5%; that for `C[N+]1(C)CCc2cc3c(cc2[C@H]1[C@@H]1OC(=O)c2c1ccc1c2OCO1)OCO3`, 93.4% and 102%.
For the molecule `COc1ccc(NC2=NCC(C)S2)cc1` (stereo not given), the superoxide response (% of plate) was 101%.
The figure for `CC12CN3CC(C)(CN(C1)C3c1cccs1)C2O` (stereo not given) is 106%; for `O=C1NCCN2CCCC12` (stereo not given) it is 92.8%; for `NNC(=O)c1ccc(Cl)cc1` it is 88.1%.
The figure for `CN1CCN(C(=O)OC2c3nccnc3C(=O)N2c2ccc(Cl)cn2)CC1` (stereo not given) is 111%.
The figure for `O=c1[nH]c2ccccc2n1C1CCN(CCCC(c2ccc(F)cc2)c2ccc(F)cc2)CC1` is 88.4%.
`O=C1NC(=O)C2(Cc3ccccc3N3CCCC32)C(=O)N1c1ccc(Cl)cc1` (stereo not given): the superoxide response (% of plate) is 104%.
As to `CC1CCC[C@H](O)CCCCCc2cc(O)cc(O)c2C(=O)O1` (stereo not given in full), the superoxide response (% of plate) is 111%.
Take `O=c1cccc2n1C[C@H]1C[C@@H]2CN2CCCC[C@@H]12`: the superoxide response (% of plate) is 100%.
`CC(=O)OC1C2CCC1C(N1CCCC1)CC2` (stereo not given): the superoxide response (% of plate) is 91.4%.
The result for `CCOc1ccc(C2C(C#N)=C(N)Oc3c2c(=O)oc2ccccc32)cc1` (stereo not given) reads 103%; that for `COc1cc2c3cc1Oc1cc(ccc1O)C[C@@H]1c4c(cc(OC)c(O)c4Oc4ccc(cc4)C[C@H]3N(C)CC2)CCN1C`, 92.4%.
With `CN1CC[C@@]23CCCC[C@@H]2[C@@H]1Cc1ccc(O)cc13`, the superoxide response (% of plate) was 109%.
The figure for `O=c1c2ccccc2[se]n1-c1ccccc1` is 120%; for `CC[N+]1(C)CCCC(OC(=O)C(O)(c2ccccc2)c2ccccc2)C1` (stereo not given) it is 96.5%; for `C[C@]12CCC(=O)C=C1CCC1C2CC[C@@]2(C)C1CC[C@@]2(O)CC#N` (stereo not given in full) it is 95.6%.
As to `C[C@H]1CC[C@@]2(C)[C@@H](CC[C@@H]3[C@@H]2CC[C@]2(C)[C@@H](O)CC[C@@H]32)C1`, the superoxide response (% of plate) is 97.5%.
In the case of `C[C@H]1OC[C@@H](C[N+](C)(C)C)O1`, the superoxide response (% of plate) was 95.3%.
As for `CC(C)(C)C(O)C(Oc1ccc(Cl)cc1)n1cncn1` (stereo not given), the superoxide response (% of plate) is 277%.
As to `C[C@@H]1O[C@@H](O[C@H]2C[C@@H](O)[C@]3(CO)[C@H]4[C@H](O)C[C@]5(C)[C@@H](C6COC(=O)C6)CC[C@]5(O)[C@@H]4CC[C@]3(O)C2)[C@H](O)[C@H](O)[C@H]1O` (stereo not given in full), the superoxide response (% of plate) was 94.2%.
The result for `CC(=O)c1ccc(-c2ccccc2)cc1` reads 96.8%.
The figure for `CCOC(=O)c1cc2c(cn1)[nH]c1ccccc12` is 96.2%.

The values are drawn from PubChem BioAssay.
